MsrA inh = inhibitors of bovine MsrA. purified bovine MsrA, absorbance read-out. inhibition, % at 15.5 µM. 360,000 tested, 0.75% active; in the data active = inhibition above about 4.5%
bovine MsrA act = bovine methionine sulfoxide reductase A activation | activation, % at 10.6 µM | purified bovine MsrA, absorbance read-out | AID 602163 | 360,000 tested, 0.3% active; in the data active = activation above about 7.5%
KLK7 zymogen act = proKLK7 (human) activation, primary screen; activation, % at 7 µM; 370,000 tested, 0.9% active; purified proKLK7, EDANS-DABCYL substrate fluorescence; 100% is mature enzyme control, 0% vehicle; P49862;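 active = activation above the mean of all tested compounds plus 3 SD, computed per campaign excluding outliers beyond control limits, cut at about 13% in these data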
Target sequence (P49862 whole entry, looked up): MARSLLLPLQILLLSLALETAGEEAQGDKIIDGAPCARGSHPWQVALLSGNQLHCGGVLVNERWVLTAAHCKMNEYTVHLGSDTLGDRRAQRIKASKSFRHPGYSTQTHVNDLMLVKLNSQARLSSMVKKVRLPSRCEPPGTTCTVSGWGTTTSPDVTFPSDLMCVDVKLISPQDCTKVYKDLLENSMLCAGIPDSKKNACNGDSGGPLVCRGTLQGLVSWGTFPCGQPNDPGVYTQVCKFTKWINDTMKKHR
SMARCA2 activ = increases SMARCA2 function in MMTV reporter cells; MG213 cells, MMTV-luciferase reporter, dexamethasone, overnight; activation, % at 9.1 µM; 370,000 tested, 1% active; AID 652017; in the data active = activation above about 7.8%
proKLK7 act conf = proKLK7 activation, confirmation. activation, % at 7 µM. shares compounds with KLK7 zymogen act. purified proKLK7, EDANS-DABCYL substrate fluorescence; scaled: vehicle 0, mature enzyme 100. 3,200 tested, 68% active;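 active = activation, as change over the incubation, above the mean of all tested compounds plus 3 SD, cut at about 13% in these data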
EDANS interfere = fluorescence interference counter-screen for KLK7 activators; shares compounds with KLK7 zymogen act; EDANS-DABCYL substrate fluorescence interference, no enzyme, 4 h; solvent 0%, active enzyme control 100%; activation, % at 7 µM; 3,200 tested, 80% active; AID 686952;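 active = activation above the all-compound mean plus 3 SD, ignoring values outside control-based bounds, cut at about 4.8% in these data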;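 note: value is the 4 h activation minus the activation read at time zero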
Hits are given with their value; . = inactive; / = no result given. Rows were chosen to be rich in hits. Some 2.8% of all compounds tested hit in one or more screens of this group.

SMILES	MsrA inh	bovine MsrA act	KLK7 zymogen act	SMARCA2 activ	proKLK7 act conf	EDANS interfere
COc1ccc(OC)c2c1CCC2=O	.	.	13	.	19	23
Cn1c(N)c(C(=O)COC(=O)c2cc(-c3ccco3)nc3ccccc23)c(=O)n(C)c1=O	.	.	.	.	/	/
COc1ccc2nc(-c3ccc(Cl)cc3)cc(C(=O)O)c2c1	.	.	25.3	.	27.1	43.7
CCc1nc2c(OCC3CCCCC3)cccn2c1N(C)C(=O)c1ccccc1F	.	.	.	.	/	/
COc1ccc(N(C)C(=S)Nc2ccc3nc(C)c(C)nc3c2)cc1	.	.	14	.	.	15
O=C(NNS(=O)(=O)c1ccccc1[N+](=O)[O-])c1cc2ccccc2cc1O	.	.	14.3	.	21.5	19.9
CC1CCCN(CCCNC(=O)c2cc3c(s2)-c2ccccc2OC3)C1 (stereo not given)	.	.	43.3	.	63.0	78.2
FC(F)(F)c1ccccc1C1=CC(c2ccccc2)n2ncnc2N1 (stereo not given)	.	.	25.5	.	26.8	26.1
Cc1cc(C)n2cc(CSc3ncn[nH]3)nc2n1	.	.	28	.	.	6.8
CCn1cc(/C=C(\NC(=O)c2cc(OC)c(OC)c(OC)c2)C(=O)NCCCN2CCOCC2)c2ccccc21	.	.	.	.	/	/
Cc1oc2cc(O)ccc2c(=O)c1Oc1ccccc1	.	.	54	.	74	75
COc1ccc2ccccc2c1C1NC(=O)c2ccccc2N1 (stereo not given)	.	.	16.0	.	.	6.6
COc1ccc(-c2cc3ccc(OCC(=O)NCC4CCC(C(=O)O)CC4)cc3oc2=O)cc1 (stereo not given)	.	.	64	.	54	74
c1ccc(Cn2ccc3ccc(-c4ccc5ccn(Cc6ccc7ccccc7c6)c5c4)cc32)cc1	/	/	.	.	/	/
COc1ccc(-c2coc3cc(O)c(OC)cc3c2=O)cc1	.	.	13	.	67	54
CC(=O)c1c[nH]c(C(=O)NCC2CCCO2)c1 (stereo not given)	.	.	40.1	.	.	.
CN1C(=O)c2cc(NC(=O)C3CCCCC3)ccc2OC[C@H]2O[C@@H](CC(=O)NC3CCCC3)CC[C@H]21	/	/	.	.	/	/
CCN1CCN(CCCNC(=O)c2cc3c(=O)oc4ccc(C)cc4c3s2)CC1	.	.	.	.	/	/
CCOC(=O)N(C)[C@H]1C[C@H]2c3[nH]c4ccccc4c3CCN2C(=O)[C@H]1[C@H](C)O	.	/	50	.	.	5.9
CCOC(=O)C1=C(C)OC(N)=C(C#N)C1c1cc2c(cc1[N+](=O)[O-])OCO2 (stereo not given)	.	.	29	.	15	15
c1ccc(C2Nc3ccccc3-c3nc4ccccc4n32)cc1 (stereo not given)	.	.	66.3	.	.	5.4
COc1ccc(S(=O)(=O)N2CCOCC2)cc1NC(=O)CN1C(=O)NC2(CCC(C)CC2)C1=O (stereo not given)	.	.	.	.	/	/
Cc1ccc(CN2C(=O)C(F)(F)Oc3ccc(C)cc32)cc1	.	.	.	.	/	/
CN1CCN(c2ccc(-c3ccc4ccccc4n3)cc2)CC1	.	.	28.3	.	.	.
Cc1ccc(Cn2cc(CN(C)S(=O)(=O)c3ccccc3Br)nn2)cc1	/	/	.	.	/	/
SMILES	MsrA inh	bovine MsrA act	KLK7 zymogen act	SMARCA2 activ	proKLK7 act conf	EDANS interfere
CCN(C(=O)c1cc2c(=O)n3ccccc3nc2n1C)C1CCCCC1	.	.	67	.	66	80
COc1ccc(-c2cc(C(=O)NCC3CCCO3)c3cc(C)ccc3n2)cc1 (stereo not given)	.	.	25.5	.	.	.
CCN(CC)c1ccc(C2C(C(=O)Nc3ccccn3)=C(C)NC3=C2C(=O)CC(C)(C)C3)cc1 (stereo not given)	.	.	.	.	/	/
O=C(CC(SCc1ccco1)c1ccc(O)cc1)c1cccs1 (stereo not given)	.	.	25	.	16	14
NC(=O)c1cccc2cc3ccccc3cc12	.	.	53.5	.	65.1	71.8
Nc1ccc2c(C(F)(F)F)cc(C(F)(F)F)nc2n1	.	.	38	.	47	42
Cc1nc2nc(N)nc(OCc3ccccc3)c2nc1C	.	.	59	.	75	80
CCOc1ccc(-c2cc(C(=O)O)c3ccccc3n2)cc1	.	.	33.4	.	60.2	68.7
Fc1cccc(Cc2c(C3CCCCC3)nc3ccc(Br)cn23)c1	.	.	.	.	/	/
CN(C(=O)COC(=O)Cc1ccc(Br)cc1)c1c(N)n(Cc2ccccc2)c(=O)[nH]c1=O	.	.	.	.	/	/
Cc1cccn2c(=O)c3cc(C(=O)NC4CCCCC4C)n(C)c3nc12 (stereo not given)	.	.	.	.	/	/
COC(=O)C[C@H]1C=C[C@@H](NC(=O)c2ccncc2)[C@@H](CO)O1	.	/	.	.	/	/
O=C1NC(c2ccccc2Cl)Nc2ccccc21 (stereo not given)	.	.	19.1	.	46.7	49.8
COc1ccc(CCN=Cc2c(C)[nH]n(-c3ccc([N+](=O)[O-])cc3)c2=O)cc1OC	.	.	.	.	/	/
CN(C)Cc1c(O)ccc2c(=O)c(-c3ccccc3Cl)c(C(F)(F)F)oc12	.	.	.	.	/	/
Cc1ccc(C(=O)Nc2ccsc2C(=O)O)cc1	.	.	.	.	/	/
CCOc1ccc(Oc2c(C)oc3cc(O)ccc3c2=O)cc1	.	.	.	.	/	/
CCOC1=C2[C@@H](CN(S(=O)(=O)c3ccccc3C)[C@H]2c2ccc(Cl)cc2)[C@H]2C(=O)NC(=O)[C@H]2C1	.	.	.	.	/	/
CCCc1ccc2c(C(F)(F)F)cc(C(F)(F)F)cc2n1	.	.	.	.	/	/
O=C1NC(c2cccc3ccccc23)Nc2ccccc21 (stereo not given)	.	.	.	.	/	/
COc1cccc(C(=O)N2CCC[C@@H]2C(=O)N2CCC[C@H]2C(=O)NCc2ccccc2)c1	.	/	.	.	/	/
CN(C(=O)c1ccncc1)c1nnc(-c2ccccn2)s1	.	.	64	.	88	81
CCC(=O)N1CCc2cc(Br)c(S(=O)(=O)NCCCN(CC)Cc3ccccc3)cc21	/	/	.	.	/	/
Cc1sc(-c2ccccn2)nc1OC(=O)c1ccc(F)cc1F	.	.	14.3	.	23.1	23.4
Nc1ccc2c(c1)[nH]c(=O)c1ccccc12	.	.	38	.	49	47
CN(C)CCNc1nc(-c2ccccc2CO)c2sccc2n1	.	.	.	.	/	/
CCOC(=O)N1CCN(C(=O)COc2ccc3c(c2)C(=O)CC2(CCN(C(C)=O)CC2)O3)CC1	.	.	26	.	71	75
COc1cc(NC(=O)c2c(F)cccc2F)c(Cl)cc1Cl	.	.	21	.	28	27
CC(C)CNS(=O)(=O)/C=C/c1ccccc1CCNC(=O)OC(C)(C)C	/	/	.	.	/	/
COc1ccc(C[N+]2=C(N)NC3=C(C)Cn4c(=O)n(-c5ccccc5)c(=O)n4C3C2)c(OC)c1 (stereo not given)	/	/	.	.	/	/

Assay outcomes (PubChem BioAssay)
